According to PubChem BioAssay AID1159580 (chemical genetic matrix, 2015):
The campaign covered roughly 5,500 compounds. About 2,000 (36%) were called active. Another 18% or so got no clear call; they are omitted. Cut-off read from the data, not from the text of the source: active = normalized growth mostly below about 0.91 (no sharp cut-off); inconclusive = no clear call, values can overlap the other calls; inactive = mostly above about 0.92. This is one part of the list.

Test: chemical genetic growth profiling, strain panel (AID 1159580);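 note: tested at 20 µM; growth read once vehicle control cultures reached saturation at 30 °C; 1 = growth at the plate median or of vehicle wells; lower values mean less growth of the strain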
Details: growth OD

Measured: normalized growth

COc1cc(-c2coc3cc(OCc4ccccc4)c(OC)c(O)c3c2=O)cc(OCc2ccccc2)c1OC
inactive: S. cerevisiae deletion strains, locus YAL013W, strain DEP1, active compounds read low 1.04 | S. cerevisiae deletion strains, locus YBR021W, strain FUR4, active compounds read low 1.01 | S. cerevisiae deletion strains, locus YBR229C, strain ROT2, active compounds read low 0.995 | S. cerevisiae deletion strains, locus YCL029C, strain bik1, active compounds read low 0.981 | S. cerevisiae deletion strains, locus YDL035C, strain GPR1, active compounds read low 1.03 | S. cerevisiae deletion strains, locus YDL074C, strain BRE1, active compounds read low 1.02 | S. cerevisiae deletion strains, locus YDL101C, strain DUN1, active compounds read low 0.99 | S. cerevisiae deletion strains, locus YDL185W, strain tfp1, active compounds read low 0.989 | S. cerevisiae deletion strains, locus YDL192W, strain arf1, active compounds read low 0.981 | S. cerevisiae deletion strains, locus YDR101C, strain arx1, active compounds read low 0.991 | S. cerevisiae deletion strains, locus YDR150W, strain NUM1, active compounds read low 1.01 | S. cerevisiae deletion strains, locus YDR162C, strain NBP2, active compounds read low 1.02 | S. cerevisiae deletion strains, locus YDR318W, strain mcm21, active compounds read low 0.992 | S. cerevisiae deletion strains, locus YDR388W, active compounds read low 0.981 | S. cerevisiae deletion strains, locus YDR502C, strain sam2, active compounds read low 0.991 | S. cerevisiae deletion strains, locus YEL061C, strain CIN8, active compounds read low 1.01 | S. cerevisiae deletion strains, locus YER110C, active compounds read low 0.974 | S. cerevisiae deletion strains, locus YER155C, strain BEM2, active compounds read low 0.999 | S. cerevisiae deletion strains, locus YER167W, strain BCK2, active compounds read low 1 | S. cerevisiae deletion strains, locus YGL078C, strain dbp3, active compounds read low 0.988 | S. cerevisiae deletion strains, locus YGL086W, strain mad1, active compounds read low 0.975 | S. cerevisiae deletion strains, locus YGL248W, strain PDE1, active compounds read low 0.973 | S. cerevisiae deletion strains, locus YGR078C, strain PAC10, active compounds read low 1 | S. cerevisiae deletion strains, locus YGR135W, strain pre9, active compounds read low 0.986 | S. cerevisiae deletion strains, locus YGR229C, strain SMI1, active compounds read low 1.04 | S. cerevisiae deletion strains, locus YGR252W, strain gcn5, active compounds read low 1.07 | S. cerevisiae deletion strains, locus YHR030C, strain SLT2, active compounds read low 0.989 | S. cerevisiae deletion strains, locus YHR079C, strain IRE1 (second series), active compounds read low 0.98 | S. cerevisiae deletion strains, locus YHR094C, strain hxt1, active compounds read low 0.978 | S. cerevisiae deletion strains, locus YHR129C, strain ARP1, active compounds read low 0.986 | S. cerevisiae deletion strains, locus YHR200W, strain rpn10, active compounds read low 0.988 | S. cerevisiae deletion strains, locus YIL066C, strain RNR3, active compounds read low 0.982 | S. cerevisiae deletion strains, locus YIL073C, strain SPO22, active compounds read low 0.969 | S. cerevisiae deletion strains, locus YIL125W, strain kgd1, active compounds read low 0.984 | S. cerevisiae deletion strains, locus YIR030C, strain dcg1, active compounds read low 0.988 | S. cerevisiae deletion strains, locus YJL095W, strain BCK1, active compounds read low 0.972 | S. cerevisiae deletion strains, locus YJL134W, strain LCB3, active compounds read low 0.993 | S. cerevisiae deletion strains, locus YJL168C, strain set2, active compounds read low 0.977 | S. cerevisiae deletion strains, locus YJL187C, strain SWE1 (second series), active compounds read low 0.968 | S. cerevisiae deletion strains, locus YJR043C, strain POL32, active compounds read low 1.04 | S. cerevisiae deletion strains, locus YJR075W, strain HOC1, active compounds read low 1.01 | S. cerevisiae deletion strains, locus YKL009W, strain mrt4, active compounds read low 0.968 | S. cerevisiae deletion strains, locus YKL068W, active compounds read low 0.992 | S. cerevisiae deletion strains, locus YKL085W, strain MDH1 (second series), active compounds read low 1.03 | S. cerevisiae deletion strains, locus YKL085W, strain MDH1, active compounds read low 1.03 | S. cerevisiae deletion strains, locus YKL190W, strain CNB1, active compounds read low 1.01 | S. cerevisiae deletion strains, locus YKR001C, strain vps1, active compounds read low 0.964 | S. cerevisiae deletion strains, locus YLR039C, strain RIC1, active compounds read low 1.05 | S. cerevisiae deletion strains, locus YLR058C, strain SHM2, active compounds read low 0.989 | S. cerevisiae deletion strains, locus YLR102C, strain apc9, active compounds read low 0.98 | S. cerevisiae deletion strains, locus YLR262C, strain YPT6, active compounds read low 1.08 | S. cerevisiae deletion strains, locus YLR268W, strain sec22, active compounds read low 0.967 | S. cerevisiae deletion strains, locus YLR330W, strain CHS5, active compounds read low 0.994 | S. cerevisiae deletion strains, locus YLR342W, strain FKS1 (second series), active compounds read low 1.02 | S. cerevisiae deletion strains, locus YLR371W, strain rom2, active compounds read low 0.97 | S. cerevisiae deletion strains, locus YLR418C, strain cdc73, active compounds read low 0.983 | S. cerevisiae deletion strains, locus YML016C, strain PPZ1, active compounds read low 0.991 | S. cerevisiae deletion strains, locus YML032C, strain rad52, active compounds read low 1 | S. cerevisiae deletion strains, locus YML124C, strain tub3, active compounds read low 0.983 | S. cerevisiae deletion strains, locus YMR078C, strain ctf18, active compounds read low 0.975 | S. cerevisiae deletion strains, locus YMR223W, strain ubp8, active compounds read low 0.99 | S. cerevisiae deletion strains, locus YMR307W, strain GAS1, active compounds read low 1.12 | S. cerevisiae deletion strains, locus YNL067W, strain RPL9B, active compounds read low 0.984 | S. cerevisiae deletion strains, locus YNL233W, strain BNI4, active compounds read low 0.977 | S. cerevisiae deletion strains, locus YNL250W, strain rad50, active compounds read low 0.971 | S. cerevisiae deletion strains, locus YNL271C, strain bni1, active compounds read low 0.981 | S. cerevisiae deletion strains, locus YNL298W, strain CLA4, active compounds read low 0.982 | S. cerevisiae deletion strains, locus YNL307C, strain MCK1, active compounds read low 0.969 | S. cerevisiae deletion strains, locus YNL322C, strain KRE1, active compounds read low 0.999 | S. cerevisiae deletion strains, locus YNR052C, strain pop2, active compounds read low 0.991 | S. cerevisiae deletion strains, locus YOL006C, strain TOP1, active compounds read low 0.936 | S. cerevisiae deletion strains, locus YOL012C, strain htz1 0.883 | S. cerevisiae deletion strains, locus YOL147C, strain pex11, active compounds read low 0.989 | S. cerevisiae deletion strains, locus YOR061W, strain CKA2, active compounds read low 0.989 | S. cerevisiae deletion strains, locus YOR069W, strain VPS5, active compounds read low 0.99 | S. cerevisiae deletion strains, locus YOR136W, strain idh2, active compounds read low 0.98 | S. cerevisiae deletion strains, locus YOR144C, strain elg1, active compounds read low 1 | S. cerevisiae deletion strains, locus YOR184W, strain ser1, active compounds read low 0.979 | S. cerevisiae deletion strains, locus YOR316C, strain cot1, active compounds read low 0.981 | S. cerevisiae deletion strains, locus YPL055C, strain LGE1, active compounds read low 0.987 | S. cerevisiae deletion strains, locus YPR119W, strain clb2, active compounds read low 0.981 | S. cerevisiae deletion strains, locus YPR141C, strain kar3, active compounds read low 0.963 | S. cerevisiae deletion strains, locus YPR163C, strain tif3, active compounds read low 0.989 | S. cerevisiae deletion strains, locus YPR167C, strain met16, active compounds read low 0.988 | S. cerevisiae deletion strains, strain wtn01, active compounds read low 0.981 | S. cerevisiae strains, strain wild type, active compounds read low 1
